A selection: hits, their analogues and other compounds. The true share with any hit is near 3.6%.
TROY NFkB inh: inhibitors of TROY-driven NF-kB signaling, primary screen, Q293 LMP1-TROYcd cells, NF-kB luciferase, uHTS; 0.98% of 360,000 active; Q293 LMP1-TROYcd NF-kB luciferase reporter, 4 h; inhibition, % at 10 µM; AID 1347056, 2019;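 active = compounds whose plate-normalised and pattern-corrected inhibition of the luciferase reporter signal at the single screening dose is 50% or more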
TWEAK-Fn14 inh: inhibitors of TWEAK-Fn14 signaling, primary screen, luciferase reporter cells, uHTS; AID 1159606, 2016; TWEAK-stimulated Fn14 reporter cells, luciferase luminescence, 8 h; 2% of 360,000 active; inhibition, % at 10 µM; in the data active = inhibition above about 50%
HSF1 inh: HSF1 inhibitors in luciferase reporter cells, primary screen, cell-based, NIH3T3, luminescence. NIH3T3-HGL HSE-luciferase, MG132-induced, luminescence 8 h; hits give low values. activity change, negative = inhibition, % at 7.5 µM (by protocol). AID 2098, 2009. 0.77% of 300,000 active;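 active = more than half of replicate wells show activity change below -50%, luminescence cut by over half; inconclusive = some wells, but at most half, below -50%; inactive = no replicate well below -50%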;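 also: luciferase reports HSF-1 transcriptional activity via heat shock element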
HSF-1 act: HSF-1 activators, primary screen, NIH3T3-HGL cells, MG132 stress, luminescence, single point | NIH3T3-HGL HSF-1 luciferase reporter, 8 h; 100% = twice DMSO control signal | activation, % at 9 µM | 1.7% of 300,000 active;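 active = mean replicate activation of at least 50% with a set share of replicates each reaching 50%; inconclusive = only one of those two conditions met; inactive = mean below 50% and too few replicates reaching it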
LGR2 antag: inhibitors of bursicon-induced LGR2 CRE-luciferase signal, primary screen, cell-based, HEK293, CRE-luciferase reporter, bursicon stimulation; Drosophila bursicon receptor LGR2 (rickets); bursicon-stimulated, 4 h; inhibition, % at 9.99 µM; 0.35% of 380,000 active; AID 720647, 2013;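 active = drop in luminescence signal, shown as inhibition above about 50% in the replicate tests, limit read from the data, passing the limit was not always enough; inconclusive = probably only some replicates passing the limit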;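 also: agonist challenge used bursicon conditioned medium at about half maximal strength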
EBV LMP1 NFkB: EBV LMP1-driven NF-kappaB luciferase reporter inhibitors, primary screen, cell-based, luminescence, single point; inhibition, % at 12.5 µM; LMP1-induced NF-kappaB luciferase reporter cells; AID 504558, 2011; 0.69% of 350,000 active; in the data active = inhibition above about 41%; inconclusive = no clear call, values can overlap the other calls
A number is an active result.

For Cc1cc(C)n(CCNC(=O)c2ccc3c(c2)OCO3)n1 the results were TROY NFkB inh inactive, TWEAK-Fn14 inh inactive, HSF1 inh inactive, HSF-1 act 58, LGR2 antag inactive and EBV LMP1 NFkB inactive.
CO[C@@H]1CN(C)C(=O)c2cc(NC(C)=O)ccc2OC[C@@H](C)N(Cc2ccc(F)cc2)C[C@H]1C was read as LGR2 antag inactive.
Screening CCOC(=O)N1CCN(C(=O)c2ccc(Cn3c(=S)[nH]c4cc5c(cc4c3=O)OCO5)cc2)CC1 returned TROY NFkB inh inactive, TWEAK-Fn14 inh inactive, HSF1 inh inactive, HSF-1 act inactive and EBV LMP1 NFkB inactive.
Screening Cc1ccc(S(=O)(=O)Nc2ccc3c(c2)CC(=O)N([C@H](C)CO)C[C@H](C)[C@@H](CN(C)C(=O)Nc2ccc4c(c2)OCO4)O3)cc1 returned LGR2 antag inactive.
For CNC(=O)/C(C#N)=c1\s/c(=C/C(=O)OC)c(=O)n1-c1ccccc1 the results were TROY NFkB inh inactive, TWEAK-Fn14 inh inactive, HSF1 inh inactive, HSF-1 act inactive and EBV LMP1 NFkB inactive.
Screening COCc1cc(=O)[nH]c(Nc2nc3ccccc3o2)n1 returned TROY NFkB inh inactive, TWEAK-Fn14 inh inactive, HSF1 inh inactive, HSF-1 act 84 and EBV LMP1 NFkB inactive.
O=S(=O)(c1ccc(NC(=S)NC23CC4CC(CC(C4)C2)C3)cc1)N1CCCCC1 was read as TROY NFkB inh inactive, TWEAK-Fn14 inh 70, LGR2 antag inactive and EBV LMP1 NFkB inactive.
For CN(C)c1ccc(/C=C(\C#N)c2ccccc2)cc1 the results were TROY NFkB inh inactive, TWEAK-Fn14 inh inactive and EBV LMP1 NFkB inactive.
CC(C)=C1C2CCC1C1C(=O)N(c3ccc(C)c(C)c3)C(=O)C21 (stereo unspecified) was read as TROY NFkB inh inactive, TWEAK-Fn14 inh inactive, HSF1 inh -70.6, HSF-1 act inactive and EBV LMP1 NFkB inactive.
For COc1ccc(CN(CCCN2CCOCC2)C(=O)Nc2cccc(Cl)c2)cc1OC the results were TWEAK-Fn14 inh inactive, HSF1 inh -52.1, HSF-1 act inactive and EBV LMP1 NFkB inactive.
O=S(=O)(/C(=C\c1ccc(C(F)(F)F)cc1)c1nc2ccccc2[nH]1)c1ccccc1 was read as TROY NFkB inh 54, TWEAK-Fn14 inh 100 and EBV LMP1 NFkB inactive.
`CCN(CC)CCOC(=O)c1ccc(N)cc1` gave TROY NFkB inh inactive, TWEAK-Fn14 inh inactive, HSF1 inh -78, HSF-1 act inactive and EBV LMP1 NFkB inactive.
`CCCC(=O)Nc1ccc(Cl)c(NC(=O)c2cccnc2)c1` gave TROY NFkB inh inactive, TWEAK-Fn14 inh inactive, HSF1 inh -87, HSF-1 act inactive, LGR2 antag inactive and EBV LMP1 NFkB inactive.
For Cc1ccc(N=C2SC(C(=O)O)CC(=O)N2C)cc1C (stereo unspecified) the results were TROY NFkB inh inactive, TWEAK-Fn14 inh inactive, HSF1 inh inactive, HSF-1 act inactive, LGR2 antag inactive and EBV LMP1 NFkB inactive.
CCCC(=O)Nc1ccc2c(c1)OC[C@H](C)N(C(=O)C1CCCC1)C[C@H](C)[C@H](OC)CN(C)C2=O was read as LGR2 antag inactive.
Screening COc1ccc(S(=O)(=O)N(C)C[C@@H]2Oc3ccc(NC(=O)Nc4ccc(C(F)(F)F)cc4)cc3CC(=O)N([C@@H](C)CO)C[C@@H]2C)cc1 returned LGR2 antag inactive.
Screening COc1cc2[nH]c(=S)n(Cc3ccco3)c(=O)c2cc1OC returned TROY NFkB inh inactive, TWEAK-Fn14 inh inactive, HSF1 inh inactive, HSF-1 act 139.9, LGR2 antag inactive and EBV LMP1 NFkB inactive.
`COC(=O)c1sc(NC(=S)NC(=O)c2cccc(C)c2)nc1C` gave TROY NFkB inh inactive, TWEAK-Fn14 inh inactive, HSF1 inh inactive, HSF-1 act inactive and EBV LMP1 NFkB inactive.
`C(=C\c1ccccc1)/C=N/N1CCN(c2ccccn2)CC1` gave TROY NFkB inh inactive, TWEAK-Fn14 inh inactive, HSF1 inh inactive, HSF-1 act inactive and EBV LMP1 NFkB 85.
`CCN(CC)c1ccc(/C=C2/C(=O)N(c3ccc([N+](=O)[O-])cc3)N=C2N2CCOCC2)cc1` gave HSF1 inh inactive and HSF-1 act 91.8.
For O[C@@H]1CN(CC2CCCCC2)[C@@H](c2ccccc2)C[C@H]1n1cc(C2CC2)nn1 the results were TROY NFkB inh inactive, TWEAK-Fn14 inh inactive, LGR2 antag inactive and EBV LMP1 NFkB inactive.
Cc1conc1NC(c1cccs1)c1ccc2cccnc2c1O (stereo unspecified) was read as HSF1 inh inactive and HSF-1 act inactive.
For CCOC(=O)N1CCC(Nc2c(-c3ccc(C)c(C)c3)c(=O)c2=O)CC1 the results were TROY NFkB inh inactive, TWEAK-Fn14 inh inactive, HSF1 inh inactive, HSF-1 act inactive and EBV LMP1 NFkB 53.1.
`Cc1ccc(NC(=O)Cc2nnc(SCC(=O)NC3CCCC3)n2C)cc1` gave TROY NFkB inh inactive, TWEAK-Fn14 inh inactive, HSF1 inh inactive, HSF-1 act inactive, LGR2 antag inactive and EBV LMP1 NFkB inactive.
Screening CCC(C)NC(=O)CC(NS(=O)(=O)c1ccc(Cl)cc1)c1ccco1 (stereo unspecified) returned TROY NFkB inh inactive, TWEAK-Fn14 inh 59, HSF1 inh inactive, HSF-1 act inconclusive and EBV LMP1 NFkB inactive.
`C[C@@H]1CCCCO[C@@H](CN(C)S(C)(=O)=O)[C@H](C)CN([C@@H](C)CO)C(=O)c2cc(NC(=O)Cc3ccccc3)ccc2O1` gave LGR2 antag inactive.
For Cc1nn2cc(-c3ncc(C(F)(F)F)cc3Cl)cnc2c1Br the results were TROY NFkB inh 56, TWEAK-Fn14 inh 51, HSF1 inh inactive, HSF-1 act inactive, LGR2 antag inactive and EBV LMP1 NFkB inactive.
CN1CCc2c(sc(NC(=O)c3ccco3)c2C(N)=O)C1 was read as TROY NFkB inh inactive, TWEAK-Fn14 inh inactive, HSF1 inh inactive, HSF-1 act inactive, LGR2 antag inactive and EBV LMP1 NFkB inactive.
`COc1ccc(NC(=O)c2cc3c(-c4ccc(OC)c(OC)c4)nn(C)c3s2)cc1OC` gave TROY NFkB inh inactive, TWEAK-Fn14 inh 58, HSF1 inh inactive, HSF-1 act inactive and EBV LMP1 NFkB inactive.
Screening COc1ccc(NC(=O)c2sc3nc(C)nc(N4CCN(c5ccccn5)CC4)c3c2C)cc1Cl returned TROY NFkB inh inactive, TWEAK-Fn14 inh inactive, HSF1 inh inactive, HSF-1 act inactive, LGR2 antag inactive and EBV LMP1 NFkB inactive.
For Cc1cc(-c2ccc(F)cc2)n2ncc(-c3ccccc3)c2n1 the results were TROY NFkB inh 79, TWEAK-Fn14 inh 86 and LGR2 antag inactive.
COc1ccc(NC(=O)N(C)C[C@@H]2Oc3c(NS(=O)(=O)c4ccc(F)cc4)cccc3C(=O)N([C@H](C)CO)C[C@@H]2C)cc1 was read as LGR2 antag inactive.
